# Pf apPOL inh: Pf-apPOL inhibitors, biochemical, fluorescence; 210,000 tested, 0.25% active; Recombinant Pf-apPOL, molecular beacon fluorescence, 1.5 h; Plasmodium falciparum apicoplast DNA polymerase (apPOL); inhibition, % at 10 µM
# mHTT CaM bind: mutant huntingtin-calmodulin interaction inhibitors – biochemical, AlphaScreen, primary screen; 190,000 tested, 3.6% active; inhibition, % at 15 µM; AlphaScreen His-mHTT/GST-CaM binding, luminescence;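 further: 0% = both proteins with DMSO and 100% = one protein alone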
# * hit, by the source's call; x = no result given; + = active, no number; ! = not active in a repeat. Only some compounds are listed: those with a hit (about 3.5% of all), similar ones and a draw of the others. No stated cut-off is given here; in the data, active means inhibition above about 50%; inactive means the rest.
SMILES,Pf apPOL inh,mHTT CaM bind
COCOCCn1cc(CN2CCS(=O)(=O)N(Cc3ccc(-c4ccc(C)cc4)cc3)C(CC(C)C)C2=O)nn1 (centres undefined),-9.1,15.5
Cc1cc(=O)n2ncnc2n1CC(=O)NN=Cc1ccc(Cl)cc1,-3.5,x
Cc1c(-c2[nH]ncc2Br)cnn1C,x,-4.0
O=C(Nc1ccc2nsnc2c1)N1CCSCC1,0.7,-2.7
C[C@H]1[C@@H]2C[C@H]([C@H]3CCCCN31)[C@H](OC(=O)Nc1cccc(C(F)(F)F)c1)C2,-6.1,8.0
O=C(C1CCCCC1)N1CCC(O)(c2ccccc2)C(N2CCCC2)C1 (centres undefined),-10.8,50.9*
O=CNC1CCCc2c1[nH]c1ccc(Br)cc21 (centres undefined),-4.2,30.0
Cc1ccc(N2CC(NC(=O)NCCCn3ccnc3)CC2=O)cc1 (centres undefined),-3.0,97.7*
CC1(C)CC(=O)C2=C(C1)Nc1ncnn1C2c1ccccc1 (centres undefined),0.0,-2.0
CCCN1N=C(C(=O)N2CCC(C)CC2)S(=O)(=O)c2ccccc21,-3.6,-6.2
O=[N+]([O-])c1cc(CN2CCCCC2)c2cccnc2c1O,0.4,100.3*
Clc1ccc(CN2CCc3nc(Nc4ccc5c(c4)OCO5)ncc3C2)cc1,-1.4,36.3
COCCC1CCN(C(=O)c2cccc(C#N)c2)CC1,-3.9,-0.4
CN1CCC(N2CCN(C(=O)c3cc4cn(C5CCCC5)cc4s3)CC2)CC1,-2.7,29.8
O=C(NCCCNCCCNC(=O)c1ccc(/C=N/O)nc1)c1ccc(/C=N/O)nc1,-2.6,+
Cn1nc(C(=O)NCc2ccccc2)c2c1CCN(C(=O)c1ccco1)C2,-9.5,17.6
C=CCN1C(=O)C(O)(CC(=O)c2ccc(C)cc2C)c2ccccc21 (centres undefined),-1.8,60.0*
O=C(COc1ccc(Cl)cc1)Nc1cccc(-c2nc3ncccc3o2)c1,-7.4,50.0*!
O=C1CC(NCCN2CCOCC2)C(=O)N1c1ccc(N=Nc2ccccc2)cc1 (centres undefined),-0.7,36.0
CC1=NN(C(=O)c2cccc(O)c2)C(O)(c2ccc(Br)cc2)C1 (centres undefined),0.5,42.0
CCc1ccc(NC(=O)CSc2nnc(-c3ccco3)c(-c3ccco3)n2)cc1,-0.5,92.0*
Cc1ccc(C)c(N2CCN(C(=O)c3ccc4c(c3)nc3n4CCCC3)CC2)c1,-4.6,84.5*
Cc1ccc(SC[C@H](Cc2ccccc2)N2CC[C@@H](C)CCC2=O)cc1,-6.6,-1.5
Clc1cccc(C2OCC3(CO2)COC(c2cccc(Cl)c2)OC3)c1 (centres undefined),-0.8,-11.0
O=S(=O)(O)c1ccc(-c2nnc(-c3ccccn3)nc2-c2ccc(S(=O)(=O)O)o2)o1,x,99.9*
SMILES,Pf apPOL inh,mHTT CaM bind
CC(=O)c1ccc(N=Cc2ccccc2Cl)cc1,-75.8,-2.0
COc1cccc2c1NC(c1ccccc1Br)C1CC=CC21 (centres undefined),2.8,38.0
CC(C)(C)n1cnc2cc(NCc3ccc(Br)cc3)ccc21,-4.4,61.0*
O=C(NC1CCc2ccccc21)C1CCN(c2cc(Oc3ccccc3)ncn2)CC1 (centres undefined),-6.5,-4.3
CCCC(=O)NC(c1ccc(Cl)cc1)c1ccc2cccnc2c1O (centres undefined),6.0,99.0*
O=C(Nc1ccc([N+](=O)[O-])cc1)c1ncn[nH]1,-3.1,88.3*
CCn1c(C2CCN(C(=O)Nc3ccc(C)cc3C)C2)nc2cccnc21 (centres undefined),-4.8,5.0
Cc1ccc(NC(=O)C2Cc3ccccc3CN2S(C)(=O)=O)cc1F (centres undefined),-5.1,-5.0
CC(=O)N1c2c(cc(Br)cc2S(=O)(=O)Nc2ccc(F)cc2Cl)CC1C (centres undefined),-7.5,49.0
CCN1C(=O)/C(=C\c2nc3ccccc3c(=O)n2-c2ccccc2C)c2ccccc21,-1.9,63.0*
O=[N+]([O-])C1=Cc2cc(Br)cc(Br)c2OC1c1ccc2c(c1)OCO2 (centres undefined),-4.7,84.0*
Cc1nn(-c2ccccc2)c(Cl)c1C(=O)Nc1ccccc1Cl,-4.0,-17.0
N#Cc1c(N)sc2c1CCCC2,-2.0,4.3
Cc1ccccc1-c1c(-c2ccc([N+](=O)[O-])cc2)oc2cc(O)ccc2c1=O,-5.1,33.6
O=C1CSC(c2ccccc2)N1c1ccc(F)c(Cl)c1 (centres undefined),0.5,-12.0
Cc1ccc(C2CCCN2C(=O)c2nn(C)cc2Cl)cc1 (centres undefined),6.2,0.1
CCC(=O)NC(c1ccccc1Cl)c1cc(Cl)c2cccnc2c1O (centres undefined),6.5,100.0*
COc1cccc(C(Nc2cc(C)ccn2)c2ccc3cccnc3c2O)c1 (centres undefined),0.3,99.0*
Cc1ccc2nc(-c3ccc(N=Cc4ccccc4O)cc3)sc2c1,-0.8,x
Brc1ccc(CN2CCN(Cc3ccccn3)CC2)cc1,6.0,-2.0
CCOc1ccc(S(=O)(=O)N(CC(=O)NC(C)(C)C)c2ccc(C)cc2)cc1,-3.5,-2.3
CCCNC(=O)Cn1cnc2c(oc3ccccc32)c1=O,-0.9,-8.2
COc1ccc(N2C(N)=C(C#N)C(c3ccc(F)cc3)C3=C2CC(C)(C)CC3=O)cc1 (centres undefined),0.1,13.0
CCOc1cc(-c2cc(OC)c(OC)c(OC)c2)cc(=O)c2c(C)oc(C)c12,2.4,37.0
O=C(O)c1cncc(-c2ccccc2)c1,79.9*,x
SMILES,Pf apPOL inh,mHTT CaM bind
CSc1nnc2c(n1)OC(c1ccc(C(=O)O)cc1)Nc1ccc(Br)cc1-2 (centres undefined),-12.2,4.0
O=C(Nc1ccc2nncn2c1)Nc1ccccc1F,3.6,-8.6
CC(C)n1cc2cc(C(=O)NCCN3CCOCC3)sc2c1,-2.0,6.7
CC(C)CC1C(=O)N(Cc2cn(CCC3OCCCO3)nn2)CCS(=O)(=O)N1Cc1ccc(-c2ccncc2)cc1 (centres undefined),-2.5,31.4
CS(=O)(=O)Oc1ccc2c(c1)OC(=Cc1ccc(Cl)cc1)C2=O,-3.6,-4.5
COc1ccc(/C=C2/SC(N3CCC(C)CC3)=NC2=O)c(OC)c1,-3.6,58.0*
Cc1cccc(C2SC(=O)NC3=C2C(=O)c2ccccc23)c1 (centres undefined),1.2,22.0
Cc1ccnc(NC(c2ccncc2)c2ccc3ccc(C)nc3c2O)c1 (centres undefined),-8.2,90.0*
CCc1cccc(Nc2c(-c3nc(C)no3)cnc3nc(C)ccc23)c1,-15.0,68.0*
C=CCn1c(-c2ccc(OC)c(OC)c2)csc1=Nc1ccccn1,-2.9,34.0

# Screening data as filed in PubChem.
